Reference: publication PMC4336329 (PLoS ONE, 2015)
The campaign covered roughly 310,000 compounds. About 14,000 (4.5%) showed an effect of 50% or more. Effects have a minus sign here. Only a selection was taken, and strong results are over-represented in it overall.

Each molecule was assayed against human ether-à-go-go-related gene (hERG) potassium channel (human, UniProt Q12809) (assay: primary screen, population patch clamp on CHO cells stably expressing hERG; higher = less effect of the substance).
human ether-à-go-go-related gene (hERG) potassium channel, sequence (Q12809 whole entry, looked up): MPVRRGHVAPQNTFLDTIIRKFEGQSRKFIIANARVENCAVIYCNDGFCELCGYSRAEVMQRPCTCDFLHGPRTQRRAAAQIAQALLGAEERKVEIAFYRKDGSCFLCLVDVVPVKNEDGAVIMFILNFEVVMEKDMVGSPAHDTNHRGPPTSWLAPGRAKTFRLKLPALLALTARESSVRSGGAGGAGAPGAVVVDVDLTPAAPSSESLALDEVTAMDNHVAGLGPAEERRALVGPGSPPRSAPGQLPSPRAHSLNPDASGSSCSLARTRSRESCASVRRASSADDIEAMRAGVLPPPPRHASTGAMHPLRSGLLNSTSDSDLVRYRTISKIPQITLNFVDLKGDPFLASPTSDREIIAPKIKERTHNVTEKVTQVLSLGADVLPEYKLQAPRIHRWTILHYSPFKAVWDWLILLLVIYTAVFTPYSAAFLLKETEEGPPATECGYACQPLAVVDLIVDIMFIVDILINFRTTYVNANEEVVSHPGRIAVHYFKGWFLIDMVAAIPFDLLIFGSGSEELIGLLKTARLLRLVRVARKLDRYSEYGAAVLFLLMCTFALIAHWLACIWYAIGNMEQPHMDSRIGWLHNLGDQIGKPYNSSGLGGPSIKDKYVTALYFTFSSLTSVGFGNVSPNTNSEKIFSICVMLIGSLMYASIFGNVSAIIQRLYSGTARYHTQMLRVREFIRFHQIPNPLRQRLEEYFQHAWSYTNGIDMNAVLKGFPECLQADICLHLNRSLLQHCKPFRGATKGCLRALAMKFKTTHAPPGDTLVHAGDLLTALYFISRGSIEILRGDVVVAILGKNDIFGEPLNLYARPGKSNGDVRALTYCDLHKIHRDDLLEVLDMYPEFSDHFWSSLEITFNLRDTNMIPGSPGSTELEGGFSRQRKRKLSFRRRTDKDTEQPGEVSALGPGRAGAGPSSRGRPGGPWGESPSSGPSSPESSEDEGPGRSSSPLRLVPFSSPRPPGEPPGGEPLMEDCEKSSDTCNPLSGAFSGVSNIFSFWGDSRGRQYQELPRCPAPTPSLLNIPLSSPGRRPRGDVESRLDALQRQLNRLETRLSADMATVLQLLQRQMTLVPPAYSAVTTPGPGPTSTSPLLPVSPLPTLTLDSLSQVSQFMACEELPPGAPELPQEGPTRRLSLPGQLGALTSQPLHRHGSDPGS
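Note: peak tail current of the secondary pulse compared with the same well before compound.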

Row | Structure (SMILES) | hERG current change (%, negative = inhibition) at 10uM
1 | COc1ccc(CN2CCN(c3ccccc3F)CC2)c(OC)c1 | -75.1%
2 | CCCCCC(=O)N1CCN(CCN=CC2=C(O)CC(c3ccc(OC)cc3)CC2=O)CC1 (stereo not drawn) | -74.1%
3 | C[C@H]1CN=C(Nc2ccccc2)N1CC1CCC1 | -0.391%
4 | CN(C)c1ccc(C(CNC(=O)Cc2cccc3ccccc23)N(C)C)cc1 (stereo not drawn) | -32.8%
5 | O=C(CCCN1C(=O)/C(=C/c2ccccc2)SC1=S)N1CCOCC1 | -30.1%
6 | CCC(c1nnnn1CCOC)N1CCN(C(=O)c2ccco2)CC1.Cl (stereo not drawn) | 9.17%
7 | O=C(NCCS(=O)(=O)N1CCN(c2ccccc2)CC1)c1ccco1 | -14.5%
8 | O=C(Cn1ccccc1=O)Nc1ccc(Cl)c(S(=O)(=O)N2CCCCC2)c1 | -79.4%
9 | COc1ccccc1C1=NCc2nnc(C)n2-c2ccc(Cl)cc21 | 3.01%
10 | COc1cc2c(cc1OC)C(COc1ccccc1OC)N(C(=O)c1ccco1)CC2 (stereo not drawn) | -15.6%
11 | CC(=O)NC(Cc1ccccc1C)C(=O)NC1CCN(C(=O)c2cccc(C)c2)CC1 (stereo not drawn) | 34.5%
12 | CCOc1ccc(C2Oc3nc(SC)nnc3-c3ccccc3N2C(C)=O)cc1OC (stereo not drawn) | 9.64%
13 | CCOC(=O)c1cc(C)n(-c2ccc(OC)c(OC)c2)c1C | -16.5%
14 | CCn1c(=N)c(C(=O)NCCCOC)cc2c(=O)n3cccc(C)c3nc21 | -61.4%
15 | Cc1ccccc1C(=O)N1CCN(c2ccc(NC(=O)c3ccco3)cc2Cl)CC1 | -43.2%
16 | COC(=O)c1cccc(NS(=O)(=O)c2ccc(OC)cc2)c1C | -1.48%
17 | Cc1cccc(Cc2nnc(CCC(=O)N(C)C3CCOC3)o2)c1 (stereo not drawn) | 18.6%
18 | Cc1cc(N)n(Cc2cccs2)n1 | -2.95%
19 | CN(C(=O)CSc1nc2ccc(Br)cc2c(=O)n1Cc1ccco1)C1CCS(=O)(=O)C1 (stereo not drawn) | -79.6%
20 | COC(=O)/C=C1/SC(=NC(=O)c2ccccc2)NC1=O | -13.9%
21 | CCOC(=O)C1=C(C)N=c2s/c(=C/c3cccc([N+](=O)[O-])c3O)c(=O)n2C1c1ccccc1 (stereo not drawn) | -20.4%

Row | Structure (SMILES) | hERG current change (%, negative = inhibition) at 10uM
22 | O=C(O)c1ccccc1-c1nc2ccccc2c(=O)n1O | 14.9%
23 | COc1ccccc1CNC(=O)COC(=O)c1ccc(Cl)c(N)c1 | 21.8%
24 | Nc1cccc(-n2cccc2)c1 | 18.5%
25 | COc1ccc(/C(O)=C2/C(=O)C(=O)N(c3ccccn3)C2c2ccc(F)cc2)cc1 (stereo not drawn) | 35.2%
26 | CCN(CC)CCNC(=O)Cn1c(C)cc2ccccc2c1=O | 1.83%
27 | COc1cc(CNCc2ccccc2)ccc1OCC(O)c1ccccc1.O=C(O)C(=O)O (stereo not drawn) | -24.9%
28 | COc1ccc(NC(=O)C2=C(C)Nc3ncnn3C2c2ccccc2C(F)(F)F)c(OC)c1 (stereo not drawn) | 2.77%
29 | Cc1sc2nc(C(C)Nc3ccccc3N3CCOCC3)[nH]c(=O)c2c1C (stereo not drawn) | 11.1%
30 | COC(=O)C1=C(c2ccc(S(C)(=O)=O)cc2)C[C@@H]2CC[C@H]1N2C(=O)NCc1ccc(C(F)(F)F)cc1 | -59.3%
31 | COCCn1cc(C(=O)c2cc(Br)ccc2O)cc(C#N)c1=O | 2.45%
32 | O=C(NCC(c1ccco1)N1CCCC1)c1cccc(NS(=O)(=O)c2ccccc2)c1 (stereo not drawn) | -5.9%
33 | CC(=O)N=c1scc(-c2ccccc2)n1-c1cccc(O)c1 | 7.32%
34 | Cc1oc(-c2cc(F)ccc2F)nc1CN1CCN(c2ncnc3ccccc23)CC1 | -43.6%
35 | COc1ccc(OC)c(NC(=O)Cc2coc3ccc4ccccc4c23)c1 | 0.772%
36 | COC(C(=O)Nc1ccnn1C1CCN(Cc2ccc(C)o2)CC1)c1ccccc1 (stereo not drawn) | -2.65%
37 | CCc1ccc(CN2CCC(C(=O)Nc3cccc(-c4nnc(C)s4)c3)CC2)o1 | -33.6%
38 | O=C(CSc1ccccc1)Nc1nnc(C2CC2)s1 | 16.9%
39 | CC(NCC(O)COc1ccccc1)C1COc2ccccc2O1 (stereo not drawn) | -46.7%
40 | CCOc1ccc(C(C)NC(=O)c2ccc3c(c2)NC(=O)C(C)S3)cc1OCC (stereo not drawn) | 1.73%
41 | CCNC(=O)NC(=O)COC(=O)CCc1nc(=O)c2ccccc2n1C | 4.87%
42 | O=C(CSc1nnc(-c2ccncc2)n1Cc1ccco1)Nc1nc(-c2ccccc2)cs1 | -57.4%

Row | Structure (SMILES) | hERG current change (%, negative = inhibition) at 10uM
43 | O=C(c1ccc(Cl)c([N+](=O)[O-])c1)N1CCN(Cc2ccc3c(c2)OCO3)CC1 | -26.7%
44 | Cc1cc(C)n(-c2nc(NCCN(C)C)c3c4c(sc3n2)CCCC4)n1 | -16.3%
45 | O=C(NC1CCCCC1)C1COc2ccccc2O1 (stereo not drawn) | -7.19%
46 | c1ccc(CN2CCN(C(c3ccccc3)c3nnnn3Cc3ccccc3)CC2)cc1 (stereo not drawn) | -64.7%
47 | NC(=O)COC(=O)c1sc2ccccc2c1Cl | 24.3%
48 | O=C(Cn1cnc2c(nc3n2CCCCC3)c1=O)Nc1cccc(C(F)(F)F)c1 | -52.3%
49 | Br.Cn1c(=N)n(CC(=O)c2ccc(F)cc2)c2ccccc21 | -23.2%
50 | COc1ccc(Cn2c(=N)c(C(=O)NCC3CCCO3)cc3c(=O)n4ccccc4nc32)cc1 (stereo not drawn) | -82.2%
51 | CCN(CC)C(=O)COC(=O)c1ccc(O)cc1 | 7.43%
52 | O=c1oc2ccccc2cc1N1CCOCC1 | -7.08%
53 | C=CCn1c(SC2CCOC2=O)nc2sc(C)c(C)c2c1=O (stereo not drawn) | -11.2%
54 | CC1(c2ccccc2)O[C@@H]2C[C@H]3[C@@H]4CCC5=CC(=O)C=C[C@]5(C)[C@@]4(F)[C@@H](O)C[C@]3(C)[C@]2(C(=O)CO)O1 (stereo partly drawn) | -78.6%
55 | O=C(CCCc1ccccc1)NCc1ccc(Cl)cc1 | -15.3%
56 | N#Cc1c(N2CCN(C(=O)c3ccco3)CC2)nc(-c2ccccc2)c2c1CCCC2 | -5.84%
57 | CCN1CCN(C(=S)Nc2ccc3nc4n(c(=O)c3c2)CCCCC4)CC1 | 1.83%
58 | COc1ccc(NS(=O)(=O)c2cccc3nsnc23)cc1Cl | 11.2%
59 | O=C(NCC1CCCO1)c1cc(S(=O)(=O)N2CCOCC2)ccc1Cl (stereo not drawn) | 16.5%
60 | CCOC(=O)CSc1nc(N)nc(C)c1Cl | 13.4%
61 | CCN(CC)CCn1c2c(c(SCC(=O)Nc3cccc4ccccc34)nc1=O)CCCC2 | -63.8%
62 | CC1(OC(=O)CCc2ccccc2)C(=O)C=C2C=C(c3ccc(C#N)cc3)N(C3CCCC3)C=C2C1=O (stereo not drawn) | -49.7%
63 | Cc1nc2ccc(S(=O)(=O)N(C)CC(=O)N3CCc4ccccc43)cc2s1 | -42.5%

Row | Structure (SMILES) | hERG current change (%, negative = inhibition) at 10uM
64 | Cc1nc(NCc2cccnc2)c2c3c(sc2n1)CC(C)CC3 (stereo not drawn) | -25.1%
65 | CC(=O)Nc1ccc(NC(=O)CC(C)n2ccnc2)cc1 (stereo not drawn) | 7.66%
66 | O=C(c1cncc(Br)c1)N1CCN(c2ccc(N3CCOCC3)nn2)CC1 | -2.06%
67 | CCOc1ccccc1NC(=O)c1ccc(S(=O)(=O)N2CCOCC2)cc1 | -2.46%
68 | CC1CCC(NC(=O)CN2CCC(n3nnc4cc(F)ccc43)CC2)CC1 (stereo not drawn) | -58.4%
69 | CCCN1CCC(=O)N(CCO)CC1 | -3.79%
70 | O=C(O)c1c(NC(=O)c2cccc3ccccc23)sc2c1CCC2 | 5.11%
71 | COc1ccc(NC2c3ncccc3C(=O)N2Cc2cccs2)cc1 (stereo not drawn) | -18.4%
72 | NC(=O)CSc1nc2cc([N+](=O)[O-])ccc2n1-c1cccc(C(F)(F)F)c1 | -69.9%
73 | N/C(=N\OC(=O)CC1CCCCC1)c1cccc([N+](=O)[O-])c1 | -6.21%
74 | O=C(COc1ccc(Cl)cc1)Nc1ccc2oc(=O)ccc2c1 | 3.7%
75 | COCCCNCCC(CCC(C)C)c1ccc2c(c1)OCO2.Cl (stereo not drawn) | -80.2%
76 | O=C(c1ccccc1)c1ccc(OCC(O)CN2CCCC2)cc1 (stereo not drawn) | -45.3%
77 | COCC1CCN(C(=O)c2cc(COc3cncc(Cl)c3)on2)C1 (stereo not drawn) | 5.09%
78 | COc1ccc(C(=O)N2CCN(Cc3cc(OC)c(O)c(OC)c3)CC2)cc1OC.O=C(O)C(=O)O | 8.89%
79 | Cc1ccc(Cn2c(C(CO)Nc3nc(-c4ccc(Cl)c([N+](=O)[O-])c4)cs3)nc3ccccc32)cc1 (stereo not drawn) | 7.56%
80 | OCC1(Cc2ccccc2)CCN(Cc2ccc(-c3ccco3)cc2)CC1 | -66.6%
81 | COc1ccccc1Oc1coc2cc(OC(=O)N3CCOCC3)ccc2c1=O | -56.4%
82 | COC(=O)CSc1nnc(COc2cccc3ccccc23)o1 | 13.6%
83 | Cc1ccc(CNC(=O)Cn2c([N+](=O)[O-])cnc2C)cc1 | 11.3%
84 | CS/C(N)=N/S(=O)(=O)c1ccc(NC(C)=O)cc1 | 17.6%
